This is an account of results in PubChem BioAssay AID651957 (The Scripps Research Institute Molecular Screening Center, 2012).

The whole screen tested about 370,000 compounds, of which about 620 (0.17%) were called active.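 How the source made its calls: active means inhibition above the mean inhibition of all tested compounds plus 3 SD, set per campaign (cut at about 52% in these data); inactive means the rest.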 Many of the other results were omitted from the sample, so actives are more common in it than they were.

The target of the test is Nuclear receptor coactivator 2 (Homo sapiens) (UniProt Q15596). Nature of the test: decrease of SRC2 fusion reporter luminescence – cell-based, SRC2 inhibitor project, primary screen (AID 651957).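 Further: 0% = DMSO treated cells and 100% = cells given Gossypol at 36 µM.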 To be noted: HEK293 GAL4-SRC2 luciferase reporter, at 9 µM, stronger effect = higher value. For orientation: In a reporter assay the amount or activity of a reporter protein is the signal.
Sequence of Nuclear receptor coactivator 2 (Homo sapiens) (Q15596 whole entry, looked up, the tested form may be a part): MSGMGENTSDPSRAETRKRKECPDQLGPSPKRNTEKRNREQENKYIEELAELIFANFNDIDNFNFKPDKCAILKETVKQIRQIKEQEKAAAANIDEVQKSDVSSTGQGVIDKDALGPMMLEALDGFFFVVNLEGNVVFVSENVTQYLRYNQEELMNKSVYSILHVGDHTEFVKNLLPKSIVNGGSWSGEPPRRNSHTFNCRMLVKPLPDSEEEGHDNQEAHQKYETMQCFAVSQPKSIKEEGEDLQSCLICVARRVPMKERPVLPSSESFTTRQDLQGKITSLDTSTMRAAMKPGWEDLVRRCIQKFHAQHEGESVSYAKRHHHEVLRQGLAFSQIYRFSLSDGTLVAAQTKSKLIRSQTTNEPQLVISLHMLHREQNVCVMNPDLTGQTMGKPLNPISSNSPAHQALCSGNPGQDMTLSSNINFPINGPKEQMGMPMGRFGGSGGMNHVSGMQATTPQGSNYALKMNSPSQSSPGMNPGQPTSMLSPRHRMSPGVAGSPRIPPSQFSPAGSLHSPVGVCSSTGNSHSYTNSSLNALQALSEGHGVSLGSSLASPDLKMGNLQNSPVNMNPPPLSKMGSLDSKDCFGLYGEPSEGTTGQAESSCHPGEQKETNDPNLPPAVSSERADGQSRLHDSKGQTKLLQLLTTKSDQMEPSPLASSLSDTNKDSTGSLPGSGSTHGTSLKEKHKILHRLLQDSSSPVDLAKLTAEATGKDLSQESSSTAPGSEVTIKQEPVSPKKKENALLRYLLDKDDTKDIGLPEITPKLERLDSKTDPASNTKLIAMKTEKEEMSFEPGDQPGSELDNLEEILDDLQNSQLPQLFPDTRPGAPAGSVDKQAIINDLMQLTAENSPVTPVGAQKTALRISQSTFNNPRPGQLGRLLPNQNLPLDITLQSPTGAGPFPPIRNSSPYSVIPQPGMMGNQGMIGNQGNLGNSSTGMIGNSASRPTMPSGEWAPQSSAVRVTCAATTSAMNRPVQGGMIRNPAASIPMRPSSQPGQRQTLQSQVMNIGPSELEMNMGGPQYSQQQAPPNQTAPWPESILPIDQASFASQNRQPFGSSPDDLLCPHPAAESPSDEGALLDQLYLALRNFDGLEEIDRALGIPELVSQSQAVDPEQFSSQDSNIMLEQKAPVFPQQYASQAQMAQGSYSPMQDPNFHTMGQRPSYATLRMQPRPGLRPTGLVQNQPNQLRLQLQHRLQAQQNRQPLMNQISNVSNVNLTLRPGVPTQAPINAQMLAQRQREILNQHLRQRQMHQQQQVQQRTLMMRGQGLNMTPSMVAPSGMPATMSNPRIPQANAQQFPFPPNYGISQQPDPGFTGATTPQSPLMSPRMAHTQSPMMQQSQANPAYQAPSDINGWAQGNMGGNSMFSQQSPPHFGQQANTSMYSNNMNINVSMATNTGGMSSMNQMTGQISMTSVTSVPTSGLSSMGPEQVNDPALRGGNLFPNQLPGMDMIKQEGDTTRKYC
`CCC(C)CN1C(=O)CN(S(C)(=O)=O)CC1(C)C(=O)Nc1ccc2c(c1)OCCO2` (stereo unspecified): the inhibition (commonly the relative decrease from the control value, in per cent) was -21.3% (inactive).
For `CCOC(=O)[C@]12CCCC=C1N(Cc1ccc(OC)cc1)C(=O)[C@@H]2CC(=O)NCc1cccs1`, the inhibition is 7.23% (inactive).
With `CC1(C)CC2CC(C)(CN2c2ncnc3ccc(Br)cc23)C1` (stereo unspecified), the inhibition is 17.4% (inactive).
As for `CCOc1ccc(NC(=S)NC(=O)/C=C/c2ccc(OC)cc2)c([N+](=O)[O-])c1`, the inhibition is 95.6% (active).
Take `OCCCNc1nccc(-c2cc(Nc3cccc(Cl)c3)ncn2)n1`: the inhibition was 56.3% (active).
The same measure for `COc1cc(Cl)c(C)cc1NC(=O)COC(=O)c1cc(SC)ccc1Cl`: -3.4% (inactive).
Regarding `COCCn1c(C)cc(C(=O)COC(=O)CNC(=O)c2ccco2)c1C`, the inhibition was -9.66% (inactive).
In the case of `CCOC(=O)C1=C(CC)Nc2ccccc2N=C1N`, the inhibition is 12.5% (inactive).
For `O=C(CSc1nc2ccccc2n1Cc1ccccc1)NNC(=S)Nc1ccccc1`, the inhibition was 4.68% (inactive).
Take `Cc1ccc(CS(=O)(=O)c2ncc(Cl)c(C(=O)Nc3nnc(C)s3)n2)cc1`: the inhibition is 64% (active).
In the case of `COc1cc(/C=C/C(=O)OCC(=O)Nc2cccc(Oc3ccccc3)c2)ccc1O`, the inhibition was 11.1% (inactive).
For `CC(C)Cc1nc(Nc2ccc(S(=O)(=O)N3CCCC3)cc2)c2nnn(Cc3ccccc3)c2n1`, the inhibition is -14.5% (inactive).
Turning to `COc1ccc(CCOC2OC(CO)C(OC(=O)/C=C/c3ccc(O)c(OC)c3)C(O[C@H]3O[C@@H](C)[C@H](O)[C@@H](O)[C@H]3O)C2O)cc1O` (stereo partly specified), the inhibition is -2.46% (inactive).
As for `C=CCN=C1NC(c2cccc(C(F)(F)F)c2)C(C(=O)OC)=C(C)N1C` (stereo unspecified), the inhibition was -11.9% (inactive).
For `CCCC(CCC(=O)OC)(C(=O)OCC)c1csc(N)n1` (stereo unspecified), the inhibition is 11% (inactive).
Turning to `Cc1cc(Nc2ccccc2)n(C(=O)c2ccc(N)cc2)n1`, the inhibition was 62% (active).
For the compound `COc1ccc2c(c1)CN1CN(CCc3ccccc3)S(=O)(=O)CC21` (stereo unspecified), the inhibition is 5.4% (inactive).
The figure for `O=C1C=C(c2ccccc2)CCC1` is -5.31% (inactive); for `CCOC(=O)C1=C(C)NC2=C(C(=O)CC(C)(C)C2)C1c1ccc2c(c1)OCO2` (stereo unspecified) it is 11.6% (inactive); for `COc1ccc(C(=O)Nc2ccccc2C(=O)N/N=C/c2ccc(O)c(OC)c2)cc1` it is 55% (active).
As for `Cc1ccc(-n2c(SCC(=O)Nc3cccc4ccccc34)nnc2-c2ccco2)cc1`, the inhibition was -19.3% (inactive).
The same measure for `COc1ccc(-n2c(SCC(=O)Nc3ccc(C)c(Cl)c3)nc3ccccc3c2=O)cc1`: -1.63% (inactive); for `Cc1ccc2nc(-c3ccc(Br)cc3)cn2c1`: 60.3% (active).
The figure for `Cc1ccc(S(=O)(=O)N(C)CC(=O)N2CCc3ccccc32)cc1` is -6.78% (inactive); for `CC(C)(C)c1ccc(Oc2ccc(N)cc2)cc1` it is 92% (active); for `CCOC(=O)[C@@]12CN(C(=O)OC(C)(C)C)CC=C1N(Cc1ccc(OC)cc1)C(=O)[C@H]2CC(=O)NCc1ccc(OC)c(OC)c1` it is -4.35% (inactive).
The figure for `COc1cccc(N(C)C(=O)[C@@H](C)[C@@H](O)c2ccc3ccccc3c2)c1` is -32.8% (inactive).
Regarding `COc1ccc(Nc2ncnc3ccc(Br)cc23)c(OC)c1`, the inhibition is 86.6% (active).
Take `CCCOc1ccc(F)cc1-c1cc(C(=O)Nc2ccc(F)cc2)[nH]n1`: the inhibition was 0.04% (inactive).
For `O=c1oc2ccccc2cc1-c1cn(-c2ccccc2)c(=S)[nH]1`, the inhibition is 80.4% (active).
As to `O=C(NCc1ccccn1)[C@@H]1CCCN1C(=O)[C@@H]1CCCN1C(=O)c1ccccc1`, the inhibition is -0.2% (inactive).
For `COc1c(C=O)c(CCN(C)C(=O)c2ccc(F)cc2)cc2c1OCO2`, the inhibition is 0.41% (inactive).
The figure for `CCOC(=O)c1sc(N)c(C#N)c1COC(=O)C1=COCCO1` is 7.27% (inactive); for `COC(=O)[C@]12C[C@H](CC(=O)NCc3cccc(C(F)(F)F)c3)C(=O)N(Cc3ccc4c(c3)OCO4)C1=C[C@H](COCc1ccccc1)O[C@@H]2C` it is 4.24% (inactive); for `O=C(O)C1C2C=CC(C2)C1C(=O)N1CCN(CCO)CC1` (stereo unspecified) it is -0.51% (inactive).
The same measure for `CC(C)CC(CCc1ccccc1)OS(N)(=O)=O` (stereo unspecified): -15.3% (inactive); for `CC1CCC(N2CC(=O)N(Cc3ccc4c(c3)OCO4)C(c3ccc(F)cc3)C2=O)CC1` (stereo unspecified): 3.66% (inactive); for `COc1cccc(CN2CCN(Cc3ccc4cccc(F)c4n3)CC2CCO)c1` (stereo unspecified): -4.49% (inactive).
`C[C@@H]1ON(C)[C@H]2C[C@H]3c4[nH]c5cccc(-c6ccc7c(c6)OCO7)c5c4CCN3C[C@@H]12`: the inhibition is -21% (inactive).
On to `Clc1ccc(Cl)c(Oc2ccc(Oc3nc(Cl)ccc3Cl)cc2)n1`, for which the inhibition is -10% (inactive).
With `Cc1nc(N)nc(SCc2ccc([N+](=O)[O-])cc2)c1N`, the inhibition is -3.96% (inactive).
Take `CC(C)CC1NC(=O)c2cc(Cl)ccc2-n2c1nc1ccccc1c2=O` (stereo unspecified): the inhibition was 5.29% (inactive).
Regarding `Cc1ccc2oc(=O)c3cnn(CC(=O)N(Cc4ccco4)C4CCCCC4)c3c2c1`, the inhibition was -25.6% (inactive).
Consider `CC(=O)Nc1ccc(S(=O)(=O)N2CCCC2C(=O)O)cc1` (stereo unspecified), for which the inhibition was 10.5% (inactive).
In the case of `O=C(CSc1nnc(-c2ccccc2)n1Cc1ccco1)Nc1ccccc1-c1ccccc1`, the inhibition is -16.5% (inactive).
For `COc1cc(SC)ccc1C(=O)Nc1nc(C)cs1`, the inhibition is 73.4% (active).
For the compound `COC(=O)[C@@H]1C[C@@]2(O)[C@@H](O)[C@@H](O)[C@@H](O)C[C@H]2N1Cc1ccc(C)s1`, the inhibition was -14.3% (inactive).
Consider `Cc1ccc(-c2cn3cc(C)ccc3n2)cc1`, for which the inhibition is 72.6% (active).
On to `O=C(CSc1nnc(-c2ccccn2)n1-c1ccccc1)Nc1ccc2cn[nH]c2c1`, for which the inhibition was -5.6% (inactive).
On to `CC(=O)C1=C(C)N(Cc2ccccc2)C(=S)NC1c1cccc(Br)c1` (stereo unspecified), for which the inhibition is -0.56% (inactive).
Take `N#CCC[C@H]1CC[C@]2(CCCN(Cc3ccc(Cl)cc3)C2)O1`: the inhibition is 7.54% (inactive).
As to `Nn1c(SCC(=O)Nc2ccc(S(N)(=O)=O)cc2)nnc1-c1n[nH]c2c1CCC2`, the inhibition was 10.6% (inactive).
The same measure for `Clc1ccc(C(Cn2ccnc2)OCc2ccsc2Cl)c(Cl)c1` (stereo unspecified): 7.22% (inactive); for `COc1ccc2cc(C(=O)O)n(CC(=O)c3ccccc3)c2c1`: -12.1% (inactive); for `COC(=O)[C@]12C[C@H](CC(=O)N3CCN(C(=O)C4CC4)CC3)C(=O)N(CCC3=CCCCC3)C1=C[C@H](C(C)C)O[C@@H]2C1CC1`: -0.28% (inactive).
Consider `CC(C)CNc1cccc2c1S(=O)(=O)N(Cc1cn(Cc3ccc(Cl)cc3)nn1)Cc1ccccc1O2`, for which the inhibition was 26.6% (inactive).
The figure for `CC(=O)Nc1ccc(S(=O)(=O)Nc2ccc(N3CCCCC3)cc2)cc1` is 63.2% (active); for `C=CC1C(OC2OC(CO)C(O)C(O)C2O)OC=C(C(=O)OC)C1CC1CC(=O)CC(CC(=O)CCc2ccc(O)cc2)O1` (stereo unspecified) it is -3.45% (inactive); for `Cc1cccc(NC(=O)c2nc(S(=O)(=O)Cc3ccccc3)ncc2Cl)c1` it is 64.1% (active).
In the case of `CC1=CC(C)(C)Nc2ccc(OC(=O)CN3C(=O)C4CCCCC4C3=O)cc21` (stereo unspecified), the inhibition is 52.7% (active).
Turning to `C[C@H](NC(=O)C1CC(=O)N(c2ccc3c(c2)OCO3)C1)C(=O)NCc1ccco1` (stereo partly specified), the inhibition was -21.3% (inactive).
